An excerpt weighted towards active compounds, which were near 1.6% of everything screened.
KCNQ2 enhance – potentiators of rat KCNQ2 potassium channel; Potassium voltage-gated channel subfamily KQT member 2 (Rattus norvegicus), O88943; CHO-K1 KCNQ2, FluxOR thallium flux fluorescence; active compounds read high; B-score at 10 µM; 310,000 compounds, 0.54% hits;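 active = fluorescence ratio B-score at least 3 SD of library B-scores, with initial fluorescence B-score within 3 of them, cut at about 5.3 in these data; same plate scores as AID 2156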;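 note: B-score of peak minus minimum over baseline fluorescence ratio after K+ and Tl+ stimulus; positive B-score means potentiation of KCNQ2 with more thallium influx and brighter signal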
Target sequence (O88943 whole entry, looked up): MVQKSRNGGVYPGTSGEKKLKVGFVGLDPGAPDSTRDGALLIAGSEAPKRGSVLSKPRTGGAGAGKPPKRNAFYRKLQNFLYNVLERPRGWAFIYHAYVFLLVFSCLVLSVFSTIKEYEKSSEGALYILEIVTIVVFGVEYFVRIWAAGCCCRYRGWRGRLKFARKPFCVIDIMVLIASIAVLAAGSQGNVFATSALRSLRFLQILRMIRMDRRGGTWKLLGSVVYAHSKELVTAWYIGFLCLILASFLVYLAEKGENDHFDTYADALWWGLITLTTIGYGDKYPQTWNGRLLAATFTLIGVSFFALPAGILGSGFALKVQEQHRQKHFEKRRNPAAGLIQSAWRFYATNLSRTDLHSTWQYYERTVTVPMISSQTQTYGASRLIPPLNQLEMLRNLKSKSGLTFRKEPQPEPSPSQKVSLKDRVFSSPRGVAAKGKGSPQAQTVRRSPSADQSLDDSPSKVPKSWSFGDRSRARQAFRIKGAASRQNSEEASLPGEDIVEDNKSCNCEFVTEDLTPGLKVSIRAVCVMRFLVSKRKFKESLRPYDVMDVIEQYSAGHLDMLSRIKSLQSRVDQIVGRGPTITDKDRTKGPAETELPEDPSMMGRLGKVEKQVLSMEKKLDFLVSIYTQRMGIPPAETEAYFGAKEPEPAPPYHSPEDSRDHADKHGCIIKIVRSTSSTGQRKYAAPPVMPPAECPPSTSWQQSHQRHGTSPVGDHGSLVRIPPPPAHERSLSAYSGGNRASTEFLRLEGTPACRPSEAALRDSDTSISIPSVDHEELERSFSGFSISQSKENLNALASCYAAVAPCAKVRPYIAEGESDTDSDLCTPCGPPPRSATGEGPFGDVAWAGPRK
KCNQ2 inh – rat KCNQ2 potassium channel inhibitors, primary screen, cell-based, CHO-K1, FluxOR thallium flux, B-score | 310,000 compounds, 1.1% hits | 20 min; active compounds read low | Potassium voltage-gated channel subfamily KQT member 2 (Rattus norvegicus), O88943 | B-score at 10 µM;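 active = fluorescence ratio B-score at most minus 3 library SDs, with starting brightness B-score within 2 library SDs, cut at about -5.5 in these data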
Numbers stand for hits; – = inactive; · = no result given.

SMILES | KCNQ2 enhance | KCNQ2 inh
CCC(C)N1CCN(S(=O)(=O)c2ccc(NC(C)=O)cc2)CC1 (centres undefined) | · | –
COc1ccc(S(=O)(=O)N2CCCCC2)cc1NC(=O)C1CCCO1 (centres undefined) | – | –
CC(NC(=O)c1cccs1)c1n[nH]c(=S)n1C (centres undefined) | · | –
O=C(NCCCOc1cccc(CN2CCCCC2)c1)c1ccc(Cl)c(Cl)c1 | · | –
COCCNc1c(-c2ccc(OC)cc2)nc2ccc(Cl)cn12 | · | –
COc1ccccc1CNC(=O)C1CCCN(S(=O)(=O)c2ccc3c(c2)CC(C)N3C(C)=O)C1 (centres undefined) | – | -6.92
Nc1nc2c(Cl)ccc(Cl)c2s1 | 6.02 | –
CCN(C(=O)CSc1nncn1-c1ccccc1)c1c(N)n(Cc2ccccc2)c(=O)[nH]c1=O | · | –
CCCc1cc(C(=O)OC)c(NC(=O)OCC)s1 | · | –
O=C(c1cc(-c2ccccn2)nc2ccc(Cl)cc12)N1CCN(CCc2ccccc2)CC1 | – | -5.65
COc1ccc(C(=O)Cn2cnc3ccccc3c2=O)cc1OC | – | –
Cc1ccc(-c2cc(-c3ccc(Cl)cc3)c(C#N)c(N)n2)o1 | – | -6.79
CCCc1nnc(NC(=O)CCC(=O)NCc2ccccc2Cl)s1 | · | –
CC1(C)Cc2ccccc2C(=O)N1 | – | –
O=[N+]([O-])c1ccccc1Sc1nccn1Cc1ccccc1 | – | -6.5
COc1ccc(OCCOCCOc2ccc(C)cc2[N+](=O)[O-])cc1 | · | –
O=C1Nc2c(c(=O)[nH]c(=O)n2-c2ccccc2)C1(Nc1ncccn1)C(F)(F)F (centres undefined) | · | –
COC(=O)c1ccc2c(c1)C(C)(C)C(/C=C/c1ccc(O)cc1)=[N+]2C | · | –
COc1ccc(Nc2ncnc3c2cnn3-c2cccc(C)c2)cc1OC | – | –
CCN(CC)C(=O)/C(=C/c1ccc2c(c1)OCO2)NC(=O)c1ccc(Br)cc1 | – | -5.9
COc1ccc(C(CNC(=O)c2oc3cc(Br)ccc3c2C)N2CCCCC2)cc1 (centres undefined) | · | –
Cc1ccc(O)c(C(=O)CC(=O)c2cccc(F)c2)c1 | – | –
CCC(=O)N/C(=N/c1nc(C)cc(C)n1)Nc1ccccc1 | · | –
CC(Oc1cccc(Cl)c1)C(=O)Nc1cc(S(=O)(=O)N2CCCCC2)ccc1N1CCOCC1 (centres undefined) | – | -7.6
Cc1ccc(/C(O)=C/c2nc3cc(C)ccc3oc2=O)cc1 | – | –
SMILES | KCNQ2 enhance | KCNQ2 inh
CCOC(=O)N1CCN(S(=O)(=O)c2cc(OCC(=O)NC3CCCCC3)c(C)cc2Cl)CC1 | – | –
O=C(NCc1ccc(Cl)cc1Cl)C1CC(=O)N(Cc2ccccc2)C1 (centres undefined) | – | –
Cc1cccc(NC(=O)c2cc(-c3ccc(C)s3)nc3ccccc23)n1 | – | -7.5
C=CCn1c(=O)c(C(=O)NCc2ccc(Cl)cc2)c(O)c2ccccc21 | – | -6
CC(C)NC(=S)N=Nc1c(O)[nH]c2ccc([N+](=O)[O-])cc12 | · | –
O=C(COc1cccc2cccnc12)N/N=C/c1cccn1-c1ccc(F)cc1 | – | -7.19
CCCc1sc(N2CCCC(C(N)=O)C2)nc1-c1ccccc1 (centres undefined) | · | –
CC(C)N1CCc2c(sc(NC(=O)c3cc(-c4cccs4)nc4ccccc34)c2C(N)=O)C1 | – | -6.4
CN(Cc1ccccc1)C(=O)COc1ccc(C(C)(C)C)cc1 | – | -5.6
CCCC(=O)Nc1ccc(-c2csc(-c3cccnc3)n2)cc1 | · | –
Cc1c(C(=O)NCc2ccccc2)c(-c2ccccc2)nn1-c1ccccc1 | – | -5.6
Cc1cc(C)c(OCC(=O)Nc2ccccc2N2CCCCC2)c(C)c1 | – | -5.56
O=C1CC2(CON=C2c2ccc(F)cc2)C(=O)N1c1ccc(F)cc1 (centres undefined) | – | –
O=C(NCCOc1ccc(Cl)cc1)c1ccc2ccccc2n1 | – | -6.3
CC(C)CNc1ncnc2c1sc1nc(N3CCOCC3)c3c(c12)CC(C)(C)OC3 | – | –
O=C1/C(=C\c2ccc3ccccc3c2)CCCc2ccccc21 | – | -6.51
CCOCCCN(Cc1ccco1)S(=O)(=O)c1csc(C(N)=O)c1 | · | –
O=C(NC(=S)N1CCN(Cc2ccc3c(c2)OCO3)CC1)c1cccc(Br)c1 | 9.47 | –
CCCc1c(C(=O)N/N=C/c2cccs2)nnn1-c1nonc1N | · | –
COc1ccc(O)c(C(=O)c2cnc3c(c2)c(=O)[nH]c(=O)n3C)c1 | – | –
CCOC(=O)C1=C(C)NC(=O)NC1c1ccc(-c2ccc(Cl)cc2)o1 (centres undefined) | – | –
O=C(NCC(c1cccs1)N1CCOCC1)c1cc([N+](=O)[O-])ccc1Cl (centres undefined) | · | –
CCOc1cc(-c2cn(S(=O)(=O)c3cccc4nsnc34)nc2N)cc(OCC)c1OCC | – | -6.32
COc1ccc(NC(=O)NC(C)C2CC3CCC2C3)cc1 (centres undefined) | – | –
Cc1nc2cc(-c3cccc(F)c3)nn2c(C)c1CCC(=O)N1CCN(c2ccccn2)CC1 | · | –
SMILES | KCNQ2 enhance | KCNQ2 inh
COc1ccccc1-n1c(-c2ccccc2)c[n+]2c1CCc1ccccc1-2 | · | –
COc1cc2c(cc1OC)C(COc1ccccc1OC)N(C(=O)c1ccco1)CC2 (centres undefined) | · | –
COc1ccc(N2CCN(C(=O)c3oc4ccccc4c3NC(=O)Cc3cccc(OC)c3)CC2)cc1 | – | -5.78
COc1cc(O)cc2c1[C@@H]1Oc3c(ccc(O)c3CC=C(C)C)[C@@H]1CO2 | – | -6.46
O=C(N/N=C/c1ccc(Br)s1)c1cccnc1 | – | –
CCOC(=O)C(C)Sc1ncc(OC)c(Sc2ccc(Cl)cc2)n1 (centres undefined) | – | -7.96
COc1ccc(S(=O)(=O)Nc2noc3ccccc23)cc1 | – | –
O=C(CCC(=O)N/N=C/c1ccc(Br)s1)NCc1ccccc1 | – | –
Cc1ccc(-c2csc3nc[nH]c(=S)c23)cc1C | 10 | –
C=CCOC(=O)C1=C(C)NC(SC)=C(C#N)C1c1ccc(OCC)cc1 (centres undefined) | · | –
CCOC(=O)c1c(N2C(=O)Nc3ccccc3N2O)n[nH]c1-c1cccc(Cl)c1 | 10 | –
CC(NC(=O)/C(C#N)=C/c1ccco1)c1ccccc1 (centres undefined) | · | –
COc1ccc2oc(C(=O)OCC(=O)N3CCC(C)CC3)c(C)c2c1 | – | –
COc1ccccc1NC(=O)Cc1ccc(-c2ccccc2)cc1 | · | –
CCCOc1ccc(C2=NNC(c3cccs3)=Nc3ccc(OC)cc32)cc1 | · | –
NC1=NC(=O)C2(COC(c3cccc([N+](=O)[O-])c3)OC2)S1 (centres undefined) | – | –
COC(=O)c1ccccc1S(=O)(=O)N(CCCN1CCOCC1)Cc1cccs1 | – | –
COCCCNC(=O)CSc1nc2ccccc2c(=O)n1CCCN1CCCCC1 | – | –
CCN1CCc2nc3sc(C(=O)N4CCc5ccccc5C4)c(N)c3cc2C1 | · | –
CCc1nn2cc(C(=O)c3cc(Cl)ccc3O)cnc2c1-c1ccc(F)cc1 | – | -5.6
CCC(=O)c1c[nH]c(C(=O)NCCCn2ccnc2)c1 | · | –
CC1=C(C)CC(C(=O)N2CCN(Cc3ccc4c(c3)OCO4)CC2)C(C(=O)O)C1 (centres undefined) | · | –
CCN(Cc1ccccc1)C(=O)c1cccc(OC2CCN(C(=O)C3CC3)CC2)c1 | – | –
Cc1cc(C)n(-c2nc(-n3nc(C)cc3C)c3c4c(sc3n2)COC(C)(C)C4)n1 | – | -7.97
COc1ccc(C(=O)NNc2ccccc2)cc1 | · | –

Screens deposited in PubChem by Johns Hopkins Ion Channel Center.
